According to PubChem BioAssay (EPA / NIEHS):
The source made the active and inactive calls. Rule for the calls: active = hit-call score of the fitted dose curve at least 0.9, where 1 is the maximum; inactive = score below 0.9.

What was measured:
Conditions in all cases: mRNA level, 48 h; actives raise or lower the signal
[1] = read-out: matrix metalloproteinase-3 (MMP3), MMP3 (gene 4314); assay: LTEA_HepaRG_MMP3: Life Technologies and Expression Analysis (LTEA) Assay for matrix metalloproteinase-3 (MMP3) using HepaRG (AID 2283519)
In short: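 Differentiated human HepaRG cells, plated 48 h on collagen I, were exposed in duplicate for 48 h in serum-free induction medium to eight half-log concentrations up to 100 uM in 0.5% DMSO. MMP3 mRNA was quantified by TaqMan qRT-PCR, normalised to ACTB, GAPDH and POLR2A.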

[2] = read-out: Paternally Expressed 10 (PEG10), PEG10 (gene 23089); assay: LTEA_HepaRG_PEG10: Life Technologies and Expression Analysis (LTEA) Assay for Paternally Expressed 10 (PEG10) using HepaRG (AID 2283520)
In short: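 Differentiated HepaRG cells, plated 48 h then switched to serum-free induction medium, were exposed in duplicate for 48 h to eight half-log concentrations topping at 100 uM in 0.5% DMSO. PEG10 mRNA was quantified by TaqMan qRT-PCR, normalised to ACTB, GAPDH and POLR2A.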

[3] = read-out: Nuclear factor NF-kappa-B p105 subunit (Homo sapiens) (UniProt P19838); assay: LTEA_HepaRG_NFKB1: Life Technologies and Expression Analysis (LTEA) Assay for Nuclear Factor Kappa B Subunit 1 (NFKB1) using HepaRG (AID 2283521);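 note: TaqMan qRT-PCR transcript normalised to ACTB GAPDH and POLR2A housekeeping genes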
In short: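 Human HepaRG cells receive eight half-log concentrations, highest 100 uM, for 48 h. NFKB1 expression is then quantified by qRT-PCR and analysed for up- or down-regulation relative to 0.5% DMSO vehicle.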

[4] = read-out: Protein phosphatase 2A (PPP2R4), PTPA (gene 5524); assay: LTEA_HepaRG_PPP2R4: Life Technologies and Expression Analysis (LTEA) Assay for Protein phosphatase 2A (PPP2R4) using HepaRG (AID 2283522)
In short: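 Differentiated HepaRG cells in serum-free induction medium were exposed in duplicate for 48 h to eight concentrations, top 100 uM with half-log dilutions, in 0.5% DMSO. PPP2R4 mRNA was quantified by TaqMan qRT-PCR, normalized to ACTB, GAPDH and POLR2A.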

[5] = read-out: Phosphatase and tensin (PTEN), PTEN (gene 5728); assay: LTEA_HepaRG_PTEN: Life Technologies and Expression Analysis (LTEA) Assay for Phosphatase and tensin (PTEN) using HepaRG (AID 2283523)
In short: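 Differentiated human HepaRG cells, plated 48 h then switched to serum-free induction medium, were exposed in duplicate for 48 h to eight half-log concentrations up to 100 uM in 0.5% DMSO. PTEN mRNA measured by TaqMan qRT-PCR, normalized to ACTB/GAPDH/POLR2A, bidirectional fit versus DMSO.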

[6] = read-out: solute carrier (SLC22A1), SLC22A1 (gene 6580); assay: LTEA_HepaRG_SLC22A1: Life Technologies and Expression Analysis (LTEA) Assay for solute carrier (SLC22A1) using HepaRG (AID 2283524)
In short: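 Human HepaRG cells were plated 48 h, switched to serum-free induction medium, then exposed in duplicate for 48 h to 8-point half-log series from 100 uM in 0.5% DMSO. SLC22A1 mRNA measured by qRT-PCR, normalized to ACTB/GAPDH/POLR2A, fitted bidirectionally versus DMSO.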

[7] = read-out: Pyruvate Dehydrogenase Kinase 4 (PDK4), PDK4 (gene 5166); assay: LTEA_HepaRG_PDK4: Life Technologies and Expression Analysis (LTEA) Assay for Pyruvate Dehydrogenase Kinase 4 (PDK4) using HepaRG (AID 2283525)
In short: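 Differentiated human HepaRG cells, pre-cultured 48 h, were exposed in duplicate for 48 h in serum-free induction medium to eight half-log concentrations up to 100 uM in 0.5% DMSO. PDK4 mRNA was quantified by qRT-PCR, normalized to ACTB, GAPDH and POLR2A, bidirectional fitting versus DMSO.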

[8] = read-out: NAD(P)H dehydrogenase [quinone] 1 (NQO1), NQO1 (gene 1728); assay: LTEA_HepaRG_NQO1: Life Technologies and Expression Analysis (LTEA) Assay for NAD(P)H dehydrogenase [quinone] 1 (NQO1) using HepaRG (AID 2283526)
In short: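 Differentiated HepaRG cells, plated 48 h and then switched to serum-free induction medium, were exposed in duplicate for 48 h to 8-point half-log concentrations up to 100 uM in 0.5% DMSO. mRNA measured by qRT-PCR, normalized to ACTB, GAPDH, POLR2A; bidirectional fit versus DMSO.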

[9] = read-out: Nuclear factor erythroid 2-related factor 2 (Homo sapiens) (UniProt Q16236); assay: LTEA_HepaRG_NFE2L2: Life Technologies and Expression Analysis (LTEA) Assay for Nuclear factor erythroid 2-related factor 2 (NFE2L2) Transcription Factor using HepaRG (AID 2283527)
In short: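 Differentiated human HepaRG cells in serum-free induction medium were exposed for 48 h to eight concentrations (top 100 uM, half-log dilutions, 0.5% DMSO), in duplicate. NFE2L2 mRNA was quantified by TaqMan qRT-PCR, normalized to ACTB, GAPDH and POLR2A, with bidirectional fitting versus DMSO.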

[10] = read-out: succinate dehydrogenase complex iron sulfur subunit B (SDHB), SDHB (gene 6390); assay: LTEA_HepaRG_SDHB: Life Technologies and Expression Analysis (LTEA) Assay for succinate dehydrogenase complex iron sulfur subunit B (SDHB) using HepaRG (AID 2283528)
In short: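 A human HepaRG culture in serum-free induction medium received test chemicals for 48 h over an eight-point range capped at 100 uM. SDHB expression change was quantified by qRT-PCR.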

[11] = read-out: Signal transducer and activator of transcription 3 (Homo sapiens) (UniProt P40763); assay: LTEA_HepaRG_STAT3: Life Technologies and Expression Analysis (LTEA) Assay for Signal transducer and activator of transcription (STAT3) using HepaRG (AID 2283529)
In short: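 Differentiated human HepaRG cells in serum-free induction medium were exposed in duplicate for 48 h to eight half-log concentrations up to 100 uM in 0.5% DMSO. STAT3 mRNA was quantified by TaqMan qRT-PCR, normalized to ACTB, GAPDH and POLR2A, and fitted bidirectionally against DMSO.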

[12] = read-out: solute carrier (SLCO1B1), SLCO1B1 (gene 10599); assay: LTEA_HepaRG_SLCO1B1: Life Technologies and Expression Analysis (LTEA) Assay for solute carrier (SLCO1B1) using HepaRG (AID 2283530)
In short: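 Gain or loss of SLCO1B1 mRNA is fitted against the 0.5% DMSO vehicle in human HepaRG liver cells treated 48 h at up to 100 uM in half-log steps. Expression comes from qRT-PCR normalized to endogenous controls.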

[13] = read-out: sulfotransferase 2A1 (SULT2A1), SULT2A1 (gene 6822); assay: LTEA_HepaRG_SULT2A1: Life Technologies and Expression Analysis (LTEA) Assay for sulfotransferase 2A1 (SULT2A1) using HepaRG (AID 2283531)
In short: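 Cells were plated and cultured 48 h, switched to serum-free induction medium, then dosed in duplicate for 48 h (8 concentrations, max 100 uM). RNA was isolated and SULT2A1 expression measured by qRT-PCR; gain or loss of signal fitted relative to DMSO.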

[14] = read-out: Transforming Growth Factor (TGFA), TGFA (gene 7039); assay: LTEA_HepaRG_TGFA: Life Technologies and Expression Analysis (LTEA) Assay for Transforming Growth Factor (TGFA) using HepaRG (AID 2283532)
In short: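 Differentiated human HepaRG cells, plated 48 h then switched to serum-free induction medium, were exposed in duplicate for 48 h to 8-point half-log series from 100 uM in 0.5% DMSO. TGFA mRNA measured by qRT-PCR, normalized to ACTB/GAPDH/POLR2A, bidirectional fit versus DMSO.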

[15] = read-out: Transforming Growth Factor (TGFB1), TGFB1 (gene 7040); assay: LTEA_HepaRG_TGFB1: Life Technologies and Expression Analysis (LTEA) Assay for Transforming Growth Factor (TGFB1) Transporter using HepaRG (AID 2283533)
In short: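 Expression change of TGFB1 in human HepaRG cells is measured after a 48 h chemical exposure, up to 100 uM in 0.5% DMSO vehicle. Curves are fitted in both directions relative to the DMSO baseline.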

[16] = read-out: Tumor necrosis factor receptor 1 (TNFRSF1A), TNFRSF1A (gene 7132); assay: LTEA_HepaRG_TNFRSF1A: Life Technologies and Expression Analysis (LTEA) Assay for Tumor necrosis factor receptor 1 (TNFRSF1A) using HepaRG (AID 2283535)
In short: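 Expression of TNFRSF1A in human HepaRG liver cells was measured by qRT-PCR 48 h after chemical dosing (maximum 100 uM). Bidirectional curve fitting used 0.5% DMSO as baseline.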

[17] = read-out: Thyroid Hormone Responsive (THRSP), THRSP (gene 7069); assay: LTEA_HepaRG_THRSP: Life Technologies and Expression Analysis (LTEA) Assay for Thyroid Hormone Responsive (THRSP) using HepaRG (AID 2283536)
In short: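 Differentiated human HepaRG cells were exposed in duplicate for 48 h in serum-free induction medium to eight concentrations (top 100 uM, half-log steps, 0.5% DMSO). Expression was quantified by TaqMan qRT-PCR, normalized to ACTB, GAPDH and POLR2A, with bidirectional fitting against DMSO.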

[18] = read-out: Cellular tumor antigen p53 (Homo sapiens) (UniProt P04637); assay: LTEA_HepaRG_TP53: Life Technologies and Expression Analysis (LTEA) Assay for Tumor Protein P53 (TP53) using HepaRG (AID 2283537)
In short: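 Gain or loss of TP53 mRNA signal is scored relative to 0.5% DMSO after 48 h chemical treatment of HepaRG liver cells, tested in duplicate at eight half-log concentrations up to 100 uM.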

[19] = read-out: UDP glucuronosyltransferase (UGT1A1), UGT1A1 (gene 54658); assay: LTEA_HepaRG_UGT1A1: Life Technologies and Expression Analysis (LTEA) Assay for UDP glucuronosyltransferase (UGT1A1) using HepaRG (AID 2283538)
In short: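 Differentiated human HepaRG cells in serum-free induction medium were exposed in duplicate for 48 h to eight half-log concentrations up to 100 uM in 0.5% DMSO. UGT1A1 mRNA was quantified by TaqMan qRT-PCR, normalized to ACTB, GAPDH and POLR2A, and fitted bidirectionally against DMSO.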

Measured: AC50

Cellular tumor antigen p53 (Homo sapiens), sequence (P04637 whole entry, looked up): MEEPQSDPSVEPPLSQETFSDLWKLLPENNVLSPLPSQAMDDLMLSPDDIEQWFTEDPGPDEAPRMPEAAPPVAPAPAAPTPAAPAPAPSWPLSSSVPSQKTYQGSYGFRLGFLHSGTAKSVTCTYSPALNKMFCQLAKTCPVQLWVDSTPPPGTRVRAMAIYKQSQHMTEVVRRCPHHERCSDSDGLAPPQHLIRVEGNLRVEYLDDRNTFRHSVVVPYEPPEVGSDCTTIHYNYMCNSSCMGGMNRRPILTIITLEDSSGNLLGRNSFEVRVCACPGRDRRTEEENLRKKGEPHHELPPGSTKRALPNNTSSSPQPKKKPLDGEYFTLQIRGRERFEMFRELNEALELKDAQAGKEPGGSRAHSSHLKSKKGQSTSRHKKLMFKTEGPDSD
Signal transducer and activator of transcription 3 (Homo sapiens), sequence (P40763 whole entry, looked up): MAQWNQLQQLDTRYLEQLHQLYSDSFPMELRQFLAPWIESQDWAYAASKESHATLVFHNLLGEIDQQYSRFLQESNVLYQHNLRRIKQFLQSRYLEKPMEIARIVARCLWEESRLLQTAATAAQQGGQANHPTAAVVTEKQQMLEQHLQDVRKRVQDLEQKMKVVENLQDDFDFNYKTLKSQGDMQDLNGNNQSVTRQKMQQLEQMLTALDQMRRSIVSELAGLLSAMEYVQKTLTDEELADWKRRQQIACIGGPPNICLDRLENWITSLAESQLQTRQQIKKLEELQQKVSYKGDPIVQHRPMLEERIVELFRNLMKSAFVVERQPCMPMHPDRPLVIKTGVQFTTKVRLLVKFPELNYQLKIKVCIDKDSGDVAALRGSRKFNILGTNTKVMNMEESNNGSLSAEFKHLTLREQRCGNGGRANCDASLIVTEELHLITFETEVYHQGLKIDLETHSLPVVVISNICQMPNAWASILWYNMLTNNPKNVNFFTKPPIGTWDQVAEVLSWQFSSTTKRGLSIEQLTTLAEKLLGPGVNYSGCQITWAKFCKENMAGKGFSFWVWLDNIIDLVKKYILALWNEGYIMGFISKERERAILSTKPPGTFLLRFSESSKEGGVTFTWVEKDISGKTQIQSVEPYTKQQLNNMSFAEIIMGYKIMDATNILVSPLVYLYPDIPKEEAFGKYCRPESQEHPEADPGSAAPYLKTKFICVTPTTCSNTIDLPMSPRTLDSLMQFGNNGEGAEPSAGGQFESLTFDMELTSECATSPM
Nuclear factor erythroid 2-related factor 2 (Homo sapiens), sequence (Q16236 whole entry, looked up): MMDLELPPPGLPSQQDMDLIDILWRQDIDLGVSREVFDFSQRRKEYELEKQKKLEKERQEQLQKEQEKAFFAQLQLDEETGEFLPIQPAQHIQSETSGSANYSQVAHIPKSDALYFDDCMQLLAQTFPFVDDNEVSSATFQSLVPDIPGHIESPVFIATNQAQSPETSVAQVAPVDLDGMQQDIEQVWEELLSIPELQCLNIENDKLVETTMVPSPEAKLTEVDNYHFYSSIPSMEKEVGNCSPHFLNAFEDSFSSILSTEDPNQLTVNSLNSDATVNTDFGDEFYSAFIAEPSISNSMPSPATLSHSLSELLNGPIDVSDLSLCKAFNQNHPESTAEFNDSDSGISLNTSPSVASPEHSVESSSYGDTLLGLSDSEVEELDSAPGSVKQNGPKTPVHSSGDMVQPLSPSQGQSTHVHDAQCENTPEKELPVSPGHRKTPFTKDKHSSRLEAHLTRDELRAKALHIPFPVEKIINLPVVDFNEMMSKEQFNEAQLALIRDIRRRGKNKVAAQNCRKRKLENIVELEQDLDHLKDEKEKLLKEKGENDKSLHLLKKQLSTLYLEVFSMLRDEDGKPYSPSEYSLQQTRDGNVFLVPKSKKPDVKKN
Nuclear factor NF-kappa-B p105 subunit (Homo sapiens), sequence (P19838 whole entry, looked up): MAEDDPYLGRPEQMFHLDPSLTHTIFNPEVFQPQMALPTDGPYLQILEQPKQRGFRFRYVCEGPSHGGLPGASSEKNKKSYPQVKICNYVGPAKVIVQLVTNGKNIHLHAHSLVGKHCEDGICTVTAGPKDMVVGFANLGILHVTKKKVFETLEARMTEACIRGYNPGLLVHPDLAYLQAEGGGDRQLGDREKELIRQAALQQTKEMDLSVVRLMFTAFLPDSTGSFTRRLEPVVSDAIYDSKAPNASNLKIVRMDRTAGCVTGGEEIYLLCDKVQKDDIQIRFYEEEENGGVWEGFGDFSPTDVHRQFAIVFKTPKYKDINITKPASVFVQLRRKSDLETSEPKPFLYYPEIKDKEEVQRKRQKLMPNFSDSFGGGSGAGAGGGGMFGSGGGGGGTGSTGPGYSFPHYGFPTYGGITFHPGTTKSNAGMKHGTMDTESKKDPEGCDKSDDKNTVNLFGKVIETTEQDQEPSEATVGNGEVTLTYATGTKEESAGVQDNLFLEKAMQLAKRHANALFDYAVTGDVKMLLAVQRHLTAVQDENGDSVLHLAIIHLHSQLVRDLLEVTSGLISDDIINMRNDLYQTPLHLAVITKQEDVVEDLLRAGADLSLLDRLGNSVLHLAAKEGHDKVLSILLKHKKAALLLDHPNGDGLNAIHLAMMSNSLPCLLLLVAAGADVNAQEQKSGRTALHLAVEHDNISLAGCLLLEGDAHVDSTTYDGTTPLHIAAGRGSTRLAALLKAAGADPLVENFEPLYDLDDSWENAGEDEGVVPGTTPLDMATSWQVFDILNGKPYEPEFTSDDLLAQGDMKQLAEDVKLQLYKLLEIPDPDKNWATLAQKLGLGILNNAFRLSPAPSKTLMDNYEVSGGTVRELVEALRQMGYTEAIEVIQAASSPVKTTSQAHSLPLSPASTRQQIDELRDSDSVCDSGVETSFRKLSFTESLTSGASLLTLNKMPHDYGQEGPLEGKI

COc1cc(OC)nc(NC(=O)NS(=O)(=O)c2ncccc2OCC(F)(F)F)n1
active: [7] 0.129 µM | [12] 9.92 µM
inactive: all other assays above

COC(=O)N(C(=O)N1CO[C@@]2(C(=O)OC)Cc3cc(Cl)ccc3C2=N1)c1ccc(OC(F)(F)F)cc1
active: [2] 20.5 µM | [6] 47.9 µM | [7] 40 µM | [9] 10 µM | [12] 59 µM | [13] 65 µM | [17] 40 µM
not listed: [3] | [19]
inactive: all other assays above

CCCCC(O)(Cn1cncn1)c1ccc(Cl)cc1Cl (stereo not given)
inactive: [3] | [4] | [5] | [10] | [16]
active: [1] 92.3 µM | [2] 50 µM | [6] 73.6 µM | [7] 78.8 µM | [8] 50 µM | [9] 50 µM | [11] 85.9 µM | [12] 76.6 µM | [13] 76.3 µM | [14] 71.8 µM | [15] 61.2 µM | [17] 9.77 µM | [18] 72.4 µM | [19] 81.4 µM
